Several values for one entry are separate records, joined by “and”; a condition that tells them apart may be missing. Identical values can stand only once.
Biological target: Solute carrier family 2, facilitated glucose transporter member 1 (Homo sapiens) (UniProt P11166)
Assay: ST_JUDE_LEISH: Cytotoxicity at 2uM final concentration against transgenic Leishmania Mexicana promastigotes LmGLUT1 that are glucose transport deficient and complemented with the human glucose transporter GLUT1. Activity is measured by DNA content using SYBR green in vitro
Type: functional

Solute carrier family 2, facilitated glucose transporter member 1 (Homo sapiens), sequence (P11166 whole entry): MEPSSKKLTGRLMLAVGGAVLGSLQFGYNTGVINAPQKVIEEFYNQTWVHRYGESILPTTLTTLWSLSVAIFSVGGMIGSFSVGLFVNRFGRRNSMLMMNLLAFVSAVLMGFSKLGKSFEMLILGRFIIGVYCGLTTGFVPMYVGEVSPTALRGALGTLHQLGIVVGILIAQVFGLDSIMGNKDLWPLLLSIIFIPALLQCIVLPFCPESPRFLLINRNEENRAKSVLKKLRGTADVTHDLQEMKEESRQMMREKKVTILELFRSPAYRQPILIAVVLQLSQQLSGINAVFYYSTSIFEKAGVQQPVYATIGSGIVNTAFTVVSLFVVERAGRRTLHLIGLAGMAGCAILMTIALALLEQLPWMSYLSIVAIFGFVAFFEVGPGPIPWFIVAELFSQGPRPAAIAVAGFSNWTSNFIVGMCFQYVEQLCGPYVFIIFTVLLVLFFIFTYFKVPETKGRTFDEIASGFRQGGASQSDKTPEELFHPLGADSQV

Row | SMILES | inhibition
1 | Cc1cc(N2CC=CCC2)nc(NC(=N)Nc2ccc(Cl)cc2)n1 | 6.87%
2 | O=C(/C=C/c1ccc(Cl)c(Cl)c1)NCCCCCN1CCCN(C(=O)Nc2ccc(Cl)cc2)CC1 | 0.39%
3 | Cc1cc(NCCC(=O)Nc2ccccc2)nc(NCc2ccccc2C)n1 | 11%
4 | CN(C)c1ccc(-c2nc3cc(N)ccc3[nH]2)cc1 | -2.7%
5 | N#Cc1ccc2c(c1)CCN(CCC1CCC(NC(=O)/C=C/c3cccc4ccccc34)CC1)CC2 (stereo not given) | 4.36%
6 | CCCCCCCCNCc1c(O)ccc2ccccc12 | 3.46%
7 | Cc1nnsc1C(=O)Nc1cccc(-c2ccc(-c3nc4cc(F)ccc4[nH]3)cc2)c1 | 3.93%
8 | COC(=O)c1cccc(C#CCCOCCCCCCNC[C@H](O)c2cc(Cl)c(N)c(Cl)c2)c1 | 2.64%
9 | CS(=O)(=O)Nc1cccc(-c2cnc3[nH]cc(-c4ccc(C(=O)O)cc4)c3c2)c1 | 0.37%
10 | c1cc(Nc2nccc(-c3cnn4ncccc34)n2)cc(-c2cnco2)c1 | 35.9%
11 | COc1ccc(CNCc2cccc(-c3csc(-c4nc5ccccc5[nH]4)c3)c2)cc1 | -1.65%
12 | OC(COCc1ccc(-c2ccccc2)cc1)CN1CCCCC1 (stereo not given) | 2.72%
13 | CCCNC(=O)c1cncc(-c2ccc(CNCCCc3ccccc3)cc2)c1 | 1.92%
14 | O=C(/C=C/c1ccc(Cl)c(Cl)c1)NCCCCCN1CCC(c2c[nH]c3ccccc23)C(O)C1 (stereo not given) | 0.14% and 4.45%
15 | COc1ccc(S(=O)(=O)NCCCC2CCN(CCCCCNC(=O)C=Cc3ccc(Cl)c(Cl)c3)CC2)cc1 | 0.69%
16 | CNCc1ccc(-c2ccc3ccnc(N)c3c2)cc1 | 2.47%
17 | O=C(Nc1ccc(OC2CCN(Cc3ccc(F)cc3)C2)cc1)c1ccco1 (stereo not given) | 2.22%
18 | COc1ccc2nccc([C@@H](O)CN3CCC(NC(=O)c4cc5c(F)cc(F)cc5[nH]4)CC3)c2c1 | 18.1%
19 | CN(C)CCN(C)Cc1ccc(-c2ccc3c(Nc4ccc(Oc5ccccc5)cc4)ccnc3c2)o1 | 0.78%
20 | c1cncc(-c2cccc(CNc3nccc(Nc4ccc(OCCN5CCOCC5)cc4)n3)c2)c1 | 0.48%

Row | SMILES | inhibition
21 | O=C(N[C@@H](Cc1ccccc1)C(=O)NCCN1CCCCC1)c1ccc(O)c(-c2cccc(C(F)(F)F)c2)c1 | 2.63%
22 | COc1ccc(C2=[N+]([O-])c3ccccc3C2=O)cc1 | 0.97%
23 | COc1ccc(CNCc2ccccc2)cc1-c1ccc(S(=O)(=O)NCCN2CCCC2)c(F)c1 | 18.3%
24 | CCOc1ccc2c(=NN=Cc3c4ccccc4cc4ccccc34)cc(C)[nH]c2c1 | 2.42%
25 | O=[N+]([O-])c1cccc(CNCC2CCN(CC3CCCCC3)CC2)c1 | -0.61%
26 | O=C(C=Cc1ccc(-c2nc3ccccc3[nH]2)cc1)NC1CCN(Cc2ccccc2)CC1 | -1.19%
27 | Cc1nnsc1C(=O)Nc1ccc(-c2ccc(-c3nc4cccc(C)c4[nH]3)s2)cc1 | 5.61%
28 | COc1ccc(C2CC(=O)C3=C(C2)NC(C)=C(C(=O)OC(C)C)C3c2ccccc2F)cc1OC (stereo not given) | 13.6%
29 | O=C(/C=C/c1cccc(Br)c1)NCCCCCN1CCC(c2c[nH]c3ccccc23)CC1 | 3.71%
30 | COc1cccc(CN2CCCN(Cc3cccc(NC(=O)c4ccc(Cl)c(Cl)c4)c3)CC2)c1 | 4.43%
31 | CC1CCCCN1S(=O)(=O)c1ccc(NC(=O)c2cc(-c3ccccc3O)n[nH]2)cc1 (stereo not given) | 1.2%
32 | CN1CCN(c2ccnc3ccc(NC(=O)Nc4c(Cl)cccc4Cl)cc23)CC1 | -2.39%
33 | COc1ccc2nccc(CCN3CC(O)C(CNCc4ccc5c(n4)NC(=O)CS5)C3)c2n1 (stereo not given) | 3.43%
34 | Cc1cc(I)ccc1Nc1nc2nonc2nc1Nc1ccc(I)cc1C | 9.92%
35 | Cc1cccc2nc(-c3cccc(-c4cccc(CNCCCN5CCCC5=O)c4)c3)[nH]c12 | -0.74%
36 | Oc1ccc(-c2ccccc2)cc1CN1CCCCCC1 | 1.18%
37 | N=C(NCCCc1ccccc1)c1cccc(C(=N)NCCCc2ccccc2)n1 | -0.39%
38 | O=C1C(=Cc2cc(Cc3ccccc3)ccc2O)SC(=S)N1Cc1ccccc1 | 8.42%
39 | Cc1nc(-c2cccc(Nc3nccc(NCC(O)c4ccccc4)n3)c2)cs1 (stereo not given) | 1.43%
40 | Nc1c(I)cc(C(=O)Nc2ccc3nc4c(c(N)c3c2)CCCC4)cc1I | 2.52%

From ChEMBL document CHEMBL3433997, “St. Jude Leishmania screening dataset” (2016)
